# VDR inhibitor = vitamin D3 receptor (human) inhibition; VDR-SRC2-3 peptide fluorescence polarization, 2 h; Potency, µM, for the others: max response, negative = inhibition, actives largely listed as inhibitors; 400,000 compounds, 0.93% hits; AID 504847; further: potency means the concentration at half of the fitted maximal effect; on the % scale 0 is the no-effect control and ±100 the full control effect
#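 Reagent solutions, kept cold and dark, are dispensed first; compounds are then pinned in at 23 nl, plates briefly spun, and incubated 2 h at ambient temperature. Inhibition of VDR–SRC2-3 peptide binding is read by fluorescence polarization.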
# CBFb RUNX1 block = inhibitors of human CBF-beta and RUNX1 interaction. 230,000 tested, under 10 active. Q01196+Q13951. AlphaScreen CBFb-His/RUNX1-biotin binding, biochemical. Potency, µM (doses to about 59.8 µM), for the others: top-dose activity, negative = inhibition, most hits filed as inhibitors. AID 1477; further: % of control where 0% means no effect
#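 Room-temperature protein-protein interaction test with 30 nM each of His-tagged CBF-beta and biotinylated RUNX1, 15 min with compound, then 90 min with nickel plus streptavidin beads. Signal read in AlphaScreen mode.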
# KCNH2 3.1 block = blocks the human KCNH2 3.1 channel isoform; U2OS KCNH2 3.1, thallium flux FluxOr; active compounds read low; activity change, % (tested at about 1.8 µM); 340,000 compounds, 0.95% hits;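 active means maximum activity change below -70%; inconclusive means maximum activity change from -70% to -50%; inactive means maximum activity change above -50%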;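 further: thallium influx rate constant from kinetic fluorescence after stimulation buffer; on the % scale 0 is the no-effect control and ±100 the full control effect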
#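 Virally transduced U2OS (3.1 isoform, 4 h infection in dark at RT) → overnight 37 C → FluxOr + Red40 in HBSS/HEPES, 45 min → stimulation buffer, 2 min kinetic read → rate constant vs DMSO controls.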
# hERG WT inh = KCNH2 (human, wildtype) channel inhibition; U2OS, BacMam KCNH2, thallium flux FluxOr; active compounds read low; 340,000 compounds, 0.37% hits; AID 720551; activity change, % at 1.84 µM; Q12809;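 active means maximum activity change below -70%; inconclusive means maximum activity change between -70% and -50%; inactive means maximum activity change above -50%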; further: on the % scale 0 is the no-effect control and ±100 the full control effect
#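 U2OS cells transduced with wild-type KCNH2 virus are loaded with FluxOr dye for 45 min, and thallium flux is measured in kinetic reads before and after stimulation buffer. Rate constants are normalized to DMSO controls.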
# MBNL1 CUG block = MBNL1-poly(CUG) RNA binding inhibition; 280,000 compounds, 0.036% hits; TR-FRET MBNL1-His/biotin-(CUG)12 binding, 665/545 ratio; Q9NR56; Potency, µM (series often up to 57.5 µM), for the others: at the highest dose activity change, negative = inhibition, hits mostly inhibitors; active means well fitted inhibition curve with a large enough effect in the signal ratio, with a control signal flat, not every such curve was filed as active; inconclusive means small, poorly fitted or top-dose-only effect, or effect the other way, or a change in a side signal; inactive means no such curve, though single readings can be large or run the other way; the % refers to the signal ratio; further: potency means the concentration at half of the fitted maximal effect; on the % scale 0 is the no-effect control and ±100 the full control effect
#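 TR-FRET readout: Ex 340 nm, 665/545 nm emission ratio, normalized to buffer-only (basal) and MBNL1-(CUG)12 controls. Complex of MBNL1-His with Biotin-(CUG)12, compounds 92 nM–58 uM, incubated 60 min at room temperature.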
# PLK1 PBD block = blocks phosphopeptide binding to human PLK1 polo-box domain; Plk1 PBD binding of FITC phosphopeptide, fluorescence polarization; Potency, µM, inactives show max response, negative = inhibition, usual class: inhibitors; 360,000 compounds, 2.8% hits; further: potency means the concentration at half of the fitted maximal effect; series mostly up to about 57 µM; on the % scale 0 is the no-effect control and ±100 the full control effect; nearly all actives have a fitted effect of over 65% in size
# Active calls of the source: *; ? = inconclusive; . = no result shown. The list is not random: actives were taken first. Their share in the collection is about 3.8%. Unless noted, the call rests on the fitted dose curve; in most records, active means well fitted curve in the direction sought with a large enough effect; inconclusive means small, poorly fitted or top-dose-only effect, or another doubt; inactive means no such curve, though single readings can be large; an effect the other way counts as inactive or inconclusive.
SMILES,VDR inhibitor,CBFb RUNX1 block,KCNH2 3.1 block,hERG WT inh,MBNL1 CUG block,PLK1 PBD block
Cc1cccc(NCCC(=O)c2ccc(Br)cc2)c1,-11%,-5%,-13,9,6%,-19%
CCOC(=O)N1CCN(C(=O)C2CCN(C(=O)c3ccccc3C)CC2)CC1,22µM*,.,2,-4,.,3.4µM*
CCn1nc([N+](=O)[O-])c(C(C#N)c2nc3cc(C(F)(F)F)ccc3s2)c(Cl)c1=O (centres undefined),?,.,2,-16,?,24µM*
Cc1cc(C(=O)N/N=C2\CCCc3ccccc32)c(C)o1,1%,0%,17,-7,9%,-13%
CCN(CC)CCN(C(=O)/C=C/c1cccs1)c1nc2ccc(F)cc2s1,-11%,.,-28,-22,-7%,5%
Cc1nc2ccccc2n1CCOc1ccc([N+](=O)[O-])cc1,-6%,0%,-79*,45,?,-8%
CCc1ccc(NC(=O)c2nc(S(=O)(=O)Cc3ccccc3)ncc2Cl)cc1,.,.,.,.,10%,.
OC[C@@H](O)C(O)[C@H](O)[C@@H](O)CO (some centres undefined),0%,8%,.,.,.,.
O=C(Nc1ccc(N=Nc2ccccc2)cc1)c1ccc(Cl)cc1Cl,8%,-1%,1,5,-7%,-6%
COc1ccc(Cl)cc1-n1nnc(-c2nc(-c3ccccc3)no2)c1C,7%,.,.,.,.,.
COc1cc(C(=O)NNC(=S)Nc2ccc(S(N)(=O)=O)cc2)cc(OC)c1OC,4%,2%,-3,2,3%,6.7µM*
CC1CCN(C(=O)Cn2cc(SCC(=O)NCC3CCCO3)c3ccccc32)CC1 (centres undefined),-8%,2%,2,-5,-2%,-2%
Cc1ccc(CCC(=O)Nc2ccc(CC(=O)O)cc2)o1,79µM*,.,8,-3,-3%,12µM*
Cc1cc(=O)n(Cc2ccccc2)c2ccccc12,-10%,.,-28,-3,-4%,21µM*
COc1ccc(C)c2sc(NC(=O)c3ccc(S(=O)(=O)N(C)C)cc3)nc12,1%,.,.,.,.,.
CCc1nc(C)cn1S(=O)(=O)c1ccc(Cl)c(Cl)c1OC,-20%,.,.,.,.,.
O=C1NN(c2ccccc2)C(=O)/C1=C/c1coc2ccccc2c1=O,40µM*,-5%,8,17,-14%,?
Cc1ccc(NC(=O)CCc2c(C)nn(-c3ccc(N4CCOCC4)nn3)c2C)cc1C,-19%,.,20,8,0%,27µM*
CCC(C)NC(=O)C1c2ccccc2C(=O)N(c2ccc(OC)cc2)C1c1ccc(OC)cc1 (centres undefined),?,0%,-8,-13,-3%,24µM*
N#Cc1ccc(C(=O)N(Cc2ccco2)Cc2cccs2)cc1,-2%,.,.,.,.,.
COC(=O)C1(C(=O)OC)Cc2ccccc2N(S(=O)(=O)c2ccc(C)cc2)C1CC(C)=O (centres undefined),.,.,.,.,.,-9%
COc1ccccc1-c1c(C)nn2c(C(F)(F)F)cc(-c3ccccc3)nc12,-7%,.,.,.,.,.
CC(C)C(=O)NC(Nc1cccc([N+](=O)[O-])c1)C(Cl)(Cl)Cl (centres undefined),2%,6%,-11,0,?,-1%
Nc1c(-c2nc(-c3ccc(Cl)cc3)cs2)c2ccccn2c1C(=O)c1ccc2c(c1)OCO2,-1%,.,.,.,.,.
CC1CCCC(C)N1CCCNC(=O)C(=O)Nc1ccc2nc3n(c(=O)c2c1)CCCCC3 (centres undefined),-29%,.,17,14,-5%,27µM*
COc1ccc(C(=O)C[n+]2cn(C(F)F)c3ccccc32)c(F)c1,?,11%,3,-14,-14%,13µM*
COc1ccc(Br)cc1C1CC(=O)N2CN(Cc3ccccc3)CSC2=C1C#N (centres undefined),71µM*,-1%,-17,9,8%,?
COc1ccc(/C(O)=C/C(=O)C(=O)Nc2c(C)n(C)n(-c3ccccc3)c2=O)cc1,0%,1%,31,-119*,14%,-5%
